Measured values: the supplement of paper PMC11732987, “Enantioselective OTUD7B fragment discovery through chemoproteomics screening and high-throughput optimisation” (Communications Chemistry, 2025)

Assays:
Assay in all cases: log2 ratio of Biotin-Ahx-Ub-VS probe labelling (fragment/DMSO); higher = less target engagement (more negative = stronger competition), active = hit call of the paper (q ≤ 0.05, log2 ratio ≤ -1)
Conditions in all cases: compound concentration: 200 uM; treatment time: 3 h
[1] = target: USP9X (UniProt Q93008)
USP9X, sequence (Q93008 whole entry, the tested form may be a part): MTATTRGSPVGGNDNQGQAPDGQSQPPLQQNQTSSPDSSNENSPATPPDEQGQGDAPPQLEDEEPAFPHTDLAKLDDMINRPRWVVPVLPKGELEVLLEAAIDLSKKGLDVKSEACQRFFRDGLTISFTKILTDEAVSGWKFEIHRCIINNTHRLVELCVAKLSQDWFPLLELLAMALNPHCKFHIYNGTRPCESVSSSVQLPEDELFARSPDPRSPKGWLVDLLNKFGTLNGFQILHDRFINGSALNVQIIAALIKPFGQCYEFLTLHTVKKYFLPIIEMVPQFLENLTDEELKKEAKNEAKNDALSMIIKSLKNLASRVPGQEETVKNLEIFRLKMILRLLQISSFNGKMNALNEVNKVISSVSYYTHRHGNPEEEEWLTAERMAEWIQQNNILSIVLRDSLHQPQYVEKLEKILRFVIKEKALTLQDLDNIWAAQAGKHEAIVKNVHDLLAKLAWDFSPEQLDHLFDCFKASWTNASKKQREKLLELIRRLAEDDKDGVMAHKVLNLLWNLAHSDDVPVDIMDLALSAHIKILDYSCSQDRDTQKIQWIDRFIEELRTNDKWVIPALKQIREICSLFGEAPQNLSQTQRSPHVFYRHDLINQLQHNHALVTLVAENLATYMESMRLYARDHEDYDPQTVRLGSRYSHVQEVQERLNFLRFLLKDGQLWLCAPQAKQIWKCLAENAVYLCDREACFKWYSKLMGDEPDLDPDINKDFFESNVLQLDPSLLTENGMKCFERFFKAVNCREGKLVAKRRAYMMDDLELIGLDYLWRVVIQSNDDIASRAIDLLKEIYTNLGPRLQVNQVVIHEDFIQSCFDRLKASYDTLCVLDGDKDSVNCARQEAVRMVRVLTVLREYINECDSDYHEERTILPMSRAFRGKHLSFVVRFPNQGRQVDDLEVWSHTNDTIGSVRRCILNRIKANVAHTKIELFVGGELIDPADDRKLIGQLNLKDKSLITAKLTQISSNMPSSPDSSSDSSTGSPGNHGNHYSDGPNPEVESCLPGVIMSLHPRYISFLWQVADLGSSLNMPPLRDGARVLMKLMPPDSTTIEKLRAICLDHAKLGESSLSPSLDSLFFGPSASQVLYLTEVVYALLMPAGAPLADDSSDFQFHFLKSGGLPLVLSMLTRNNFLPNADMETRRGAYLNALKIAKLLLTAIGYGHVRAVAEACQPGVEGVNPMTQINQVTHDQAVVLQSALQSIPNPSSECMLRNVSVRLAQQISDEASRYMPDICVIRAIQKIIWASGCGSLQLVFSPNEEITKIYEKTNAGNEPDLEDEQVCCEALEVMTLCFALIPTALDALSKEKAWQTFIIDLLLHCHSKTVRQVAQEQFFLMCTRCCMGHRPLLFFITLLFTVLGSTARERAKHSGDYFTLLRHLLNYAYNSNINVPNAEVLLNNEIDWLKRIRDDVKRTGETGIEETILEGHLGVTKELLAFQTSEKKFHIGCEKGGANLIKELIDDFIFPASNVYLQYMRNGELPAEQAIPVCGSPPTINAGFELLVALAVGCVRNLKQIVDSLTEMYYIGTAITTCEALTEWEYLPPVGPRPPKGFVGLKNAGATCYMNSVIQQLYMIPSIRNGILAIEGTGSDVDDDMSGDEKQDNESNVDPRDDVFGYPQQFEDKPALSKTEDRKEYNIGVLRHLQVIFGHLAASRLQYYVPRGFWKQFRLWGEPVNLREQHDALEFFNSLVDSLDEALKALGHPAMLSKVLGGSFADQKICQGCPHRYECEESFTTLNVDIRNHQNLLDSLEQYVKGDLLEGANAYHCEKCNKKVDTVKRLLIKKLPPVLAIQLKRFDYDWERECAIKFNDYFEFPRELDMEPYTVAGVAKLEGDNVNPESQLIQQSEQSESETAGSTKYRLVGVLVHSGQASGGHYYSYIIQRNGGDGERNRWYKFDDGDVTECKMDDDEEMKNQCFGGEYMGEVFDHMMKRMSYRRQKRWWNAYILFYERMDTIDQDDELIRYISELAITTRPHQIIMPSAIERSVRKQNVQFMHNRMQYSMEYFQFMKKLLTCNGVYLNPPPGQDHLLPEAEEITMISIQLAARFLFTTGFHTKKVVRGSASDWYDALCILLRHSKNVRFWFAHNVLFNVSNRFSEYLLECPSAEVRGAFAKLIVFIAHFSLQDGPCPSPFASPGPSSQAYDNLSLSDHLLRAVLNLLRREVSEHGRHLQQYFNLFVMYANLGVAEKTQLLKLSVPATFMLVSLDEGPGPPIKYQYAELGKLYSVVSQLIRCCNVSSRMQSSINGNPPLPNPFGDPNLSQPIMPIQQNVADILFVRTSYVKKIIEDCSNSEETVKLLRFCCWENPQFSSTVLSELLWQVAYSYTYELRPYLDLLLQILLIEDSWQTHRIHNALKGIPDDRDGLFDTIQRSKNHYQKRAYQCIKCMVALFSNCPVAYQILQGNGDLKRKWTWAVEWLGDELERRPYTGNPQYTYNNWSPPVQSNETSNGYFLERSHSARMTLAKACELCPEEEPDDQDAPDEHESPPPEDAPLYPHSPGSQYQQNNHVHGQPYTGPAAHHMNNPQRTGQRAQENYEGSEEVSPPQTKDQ
Procedure, shortened: (§1)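 HEK293T lysate in Tris/CHAPS/IGEPAL buffer with protease inhibitors (495 µg per sample) was given fragment at 200 µM or vehicle for 3 h, in triplicate. It then received Biotin-Ahx-Ub-VS at 0.5 µM final for 1 h. Labelled DUBs were NeutrAvidin-enriched, digested with LysC and trypsin, and run by diaPASEF LC-MS/MS. Values are average log2 fragment/vehicle ratios by unpaired t-test on global-median-normalised Spectronaut quantities of proteins with ≥2 unique peptides.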

[2] = target: UniProt O00487
Procedure, shortened: as §1

[3] = target: UniProt O00507
UniProt O00507, sequence (O00507 whole entry): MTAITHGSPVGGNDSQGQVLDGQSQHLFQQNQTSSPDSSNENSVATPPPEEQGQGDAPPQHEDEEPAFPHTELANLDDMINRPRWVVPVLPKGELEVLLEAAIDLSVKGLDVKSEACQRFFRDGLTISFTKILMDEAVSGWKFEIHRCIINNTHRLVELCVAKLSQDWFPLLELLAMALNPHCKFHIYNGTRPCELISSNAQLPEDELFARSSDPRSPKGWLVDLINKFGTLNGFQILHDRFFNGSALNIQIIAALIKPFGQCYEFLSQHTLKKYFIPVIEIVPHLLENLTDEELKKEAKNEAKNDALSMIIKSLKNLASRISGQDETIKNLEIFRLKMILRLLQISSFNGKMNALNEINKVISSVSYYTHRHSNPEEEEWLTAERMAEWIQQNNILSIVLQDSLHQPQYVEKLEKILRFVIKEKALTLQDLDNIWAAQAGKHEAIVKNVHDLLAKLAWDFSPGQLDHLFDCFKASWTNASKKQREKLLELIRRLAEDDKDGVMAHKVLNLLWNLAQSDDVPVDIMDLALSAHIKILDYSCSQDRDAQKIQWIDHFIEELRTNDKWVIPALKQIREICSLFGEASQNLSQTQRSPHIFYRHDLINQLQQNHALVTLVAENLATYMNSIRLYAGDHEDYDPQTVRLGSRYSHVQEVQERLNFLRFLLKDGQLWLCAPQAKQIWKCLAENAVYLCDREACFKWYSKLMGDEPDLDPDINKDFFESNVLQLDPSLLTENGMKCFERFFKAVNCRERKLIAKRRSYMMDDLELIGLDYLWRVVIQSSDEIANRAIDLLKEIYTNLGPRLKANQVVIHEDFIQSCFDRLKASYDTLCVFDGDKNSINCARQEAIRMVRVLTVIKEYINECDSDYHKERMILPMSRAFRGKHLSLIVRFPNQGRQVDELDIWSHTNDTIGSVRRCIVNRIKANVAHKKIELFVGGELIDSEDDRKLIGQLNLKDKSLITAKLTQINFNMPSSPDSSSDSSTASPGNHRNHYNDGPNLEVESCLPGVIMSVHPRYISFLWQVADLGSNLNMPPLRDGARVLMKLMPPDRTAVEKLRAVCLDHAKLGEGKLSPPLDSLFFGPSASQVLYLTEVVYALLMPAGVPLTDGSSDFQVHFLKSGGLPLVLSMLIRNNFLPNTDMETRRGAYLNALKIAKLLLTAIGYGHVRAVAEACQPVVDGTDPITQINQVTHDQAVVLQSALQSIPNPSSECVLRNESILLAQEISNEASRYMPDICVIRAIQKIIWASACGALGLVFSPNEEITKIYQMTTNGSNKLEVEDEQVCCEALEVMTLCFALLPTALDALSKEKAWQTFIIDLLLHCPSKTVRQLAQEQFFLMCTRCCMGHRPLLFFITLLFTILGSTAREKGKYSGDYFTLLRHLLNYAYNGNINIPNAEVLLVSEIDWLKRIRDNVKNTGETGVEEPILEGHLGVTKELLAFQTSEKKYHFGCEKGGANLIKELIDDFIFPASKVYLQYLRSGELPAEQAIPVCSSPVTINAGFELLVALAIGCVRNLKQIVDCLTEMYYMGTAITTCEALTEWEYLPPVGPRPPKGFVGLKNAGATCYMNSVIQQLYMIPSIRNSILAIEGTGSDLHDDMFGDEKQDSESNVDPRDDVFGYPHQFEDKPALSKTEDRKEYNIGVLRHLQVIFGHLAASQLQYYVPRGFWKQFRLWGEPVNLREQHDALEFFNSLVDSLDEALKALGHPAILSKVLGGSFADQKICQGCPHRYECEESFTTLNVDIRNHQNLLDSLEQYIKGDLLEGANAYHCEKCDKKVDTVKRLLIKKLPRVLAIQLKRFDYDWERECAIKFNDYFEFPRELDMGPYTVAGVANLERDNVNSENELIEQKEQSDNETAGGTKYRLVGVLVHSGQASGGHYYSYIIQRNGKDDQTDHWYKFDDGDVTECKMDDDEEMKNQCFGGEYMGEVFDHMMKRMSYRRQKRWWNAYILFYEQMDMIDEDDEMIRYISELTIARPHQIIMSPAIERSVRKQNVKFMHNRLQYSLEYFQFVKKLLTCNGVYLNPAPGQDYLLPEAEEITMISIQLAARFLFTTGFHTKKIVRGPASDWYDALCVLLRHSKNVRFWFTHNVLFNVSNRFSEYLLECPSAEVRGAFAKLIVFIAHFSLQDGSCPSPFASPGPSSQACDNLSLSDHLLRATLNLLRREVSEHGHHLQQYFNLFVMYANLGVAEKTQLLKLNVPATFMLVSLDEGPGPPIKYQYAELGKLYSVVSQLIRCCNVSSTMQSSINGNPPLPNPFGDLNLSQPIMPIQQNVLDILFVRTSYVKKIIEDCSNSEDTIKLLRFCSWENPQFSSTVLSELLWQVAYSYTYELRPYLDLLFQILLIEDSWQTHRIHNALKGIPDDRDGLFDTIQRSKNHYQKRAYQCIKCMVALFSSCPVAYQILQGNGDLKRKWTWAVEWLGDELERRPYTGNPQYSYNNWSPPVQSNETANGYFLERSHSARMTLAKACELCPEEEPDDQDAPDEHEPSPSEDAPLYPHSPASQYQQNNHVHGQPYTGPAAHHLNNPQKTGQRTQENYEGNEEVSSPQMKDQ
Procedure, shortened: as §1

[4] = target: UniProt P51784
Procedure, shortened: as §1

[5] = target: T1, UniProt Q5T2D3
T1 sequence (whole entry): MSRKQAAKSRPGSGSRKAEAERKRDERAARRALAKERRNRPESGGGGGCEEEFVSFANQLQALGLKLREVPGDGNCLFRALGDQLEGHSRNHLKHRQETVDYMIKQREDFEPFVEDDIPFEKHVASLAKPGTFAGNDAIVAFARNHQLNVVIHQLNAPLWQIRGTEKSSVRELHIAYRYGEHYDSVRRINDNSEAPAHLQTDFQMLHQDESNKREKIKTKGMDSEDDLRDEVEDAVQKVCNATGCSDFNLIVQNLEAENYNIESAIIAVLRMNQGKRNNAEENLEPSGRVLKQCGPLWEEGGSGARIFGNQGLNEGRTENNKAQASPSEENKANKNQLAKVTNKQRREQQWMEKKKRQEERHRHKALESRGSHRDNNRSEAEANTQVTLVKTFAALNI
Procedure, shortened: as §1

[6] = target: T2, UniProt Q8TE49
T2 sequence (whole entry): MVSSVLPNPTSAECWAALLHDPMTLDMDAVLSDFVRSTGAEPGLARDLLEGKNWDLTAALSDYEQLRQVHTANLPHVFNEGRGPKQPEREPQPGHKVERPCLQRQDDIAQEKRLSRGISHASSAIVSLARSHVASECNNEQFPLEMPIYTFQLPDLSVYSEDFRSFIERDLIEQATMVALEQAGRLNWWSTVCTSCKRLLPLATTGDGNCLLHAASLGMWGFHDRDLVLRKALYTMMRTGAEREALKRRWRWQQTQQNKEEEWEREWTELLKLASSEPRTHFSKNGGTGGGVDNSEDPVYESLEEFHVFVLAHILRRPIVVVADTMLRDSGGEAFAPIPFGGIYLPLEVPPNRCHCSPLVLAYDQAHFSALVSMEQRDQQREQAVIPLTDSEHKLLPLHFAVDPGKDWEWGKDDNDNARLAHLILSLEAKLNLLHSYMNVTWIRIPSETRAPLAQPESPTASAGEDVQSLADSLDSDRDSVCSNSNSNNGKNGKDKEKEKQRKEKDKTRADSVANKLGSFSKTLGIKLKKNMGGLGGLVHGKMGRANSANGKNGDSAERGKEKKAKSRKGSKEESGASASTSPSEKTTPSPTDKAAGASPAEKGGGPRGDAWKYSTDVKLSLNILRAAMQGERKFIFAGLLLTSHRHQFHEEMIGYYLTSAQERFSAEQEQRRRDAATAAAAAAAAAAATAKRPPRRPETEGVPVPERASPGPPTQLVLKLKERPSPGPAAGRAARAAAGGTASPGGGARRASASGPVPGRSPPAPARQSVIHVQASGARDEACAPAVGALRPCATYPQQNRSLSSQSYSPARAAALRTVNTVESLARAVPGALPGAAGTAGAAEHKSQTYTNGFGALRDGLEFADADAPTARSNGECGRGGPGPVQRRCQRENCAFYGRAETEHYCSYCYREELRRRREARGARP
Procedure, shortened: as §1

[7] = target: T3, UniProt Q9P2H5
T3 sequence (whole entry): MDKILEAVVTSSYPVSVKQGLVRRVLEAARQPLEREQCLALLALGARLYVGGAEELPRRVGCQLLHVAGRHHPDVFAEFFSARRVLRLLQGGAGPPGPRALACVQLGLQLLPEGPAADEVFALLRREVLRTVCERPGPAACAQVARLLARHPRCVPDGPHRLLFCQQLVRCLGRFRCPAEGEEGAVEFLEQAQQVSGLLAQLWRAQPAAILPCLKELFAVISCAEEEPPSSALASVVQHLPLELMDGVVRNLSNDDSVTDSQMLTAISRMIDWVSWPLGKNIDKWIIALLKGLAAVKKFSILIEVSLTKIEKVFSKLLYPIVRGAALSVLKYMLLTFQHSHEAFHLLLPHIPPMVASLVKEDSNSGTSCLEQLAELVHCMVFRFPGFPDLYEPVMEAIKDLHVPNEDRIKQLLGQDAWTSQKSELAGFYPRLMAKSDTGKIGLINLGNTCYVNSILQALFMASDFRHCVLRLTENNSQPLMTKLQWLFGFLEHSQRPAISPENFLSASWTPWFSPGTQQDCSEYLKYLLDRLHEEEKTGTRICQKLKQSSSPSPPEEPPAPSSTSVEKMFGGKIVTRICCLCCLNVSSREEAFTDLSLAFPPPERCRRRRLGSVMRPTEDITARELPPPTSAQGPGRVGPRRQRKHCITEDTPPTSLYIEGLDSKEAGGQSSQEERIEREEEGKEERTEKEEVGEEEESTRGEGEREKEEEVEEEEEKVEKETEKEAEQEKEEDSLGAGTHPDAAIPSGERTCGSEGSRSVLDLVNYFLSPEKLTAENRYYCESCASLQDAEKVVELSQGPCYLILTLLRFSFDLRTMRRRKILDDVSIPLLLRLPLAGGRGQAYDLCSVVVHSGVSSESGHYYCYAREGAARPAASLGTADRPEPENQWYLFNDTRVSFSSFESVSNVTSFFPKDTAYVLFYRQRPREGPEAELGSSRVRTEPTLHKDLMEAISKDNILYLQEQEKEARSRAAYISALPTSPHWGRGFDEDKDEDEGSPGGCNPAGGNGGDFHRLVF
Procedure, shortened: as §1

[8] = target: T4, UniProt Q9UGI0
T4 sequence (whole entry): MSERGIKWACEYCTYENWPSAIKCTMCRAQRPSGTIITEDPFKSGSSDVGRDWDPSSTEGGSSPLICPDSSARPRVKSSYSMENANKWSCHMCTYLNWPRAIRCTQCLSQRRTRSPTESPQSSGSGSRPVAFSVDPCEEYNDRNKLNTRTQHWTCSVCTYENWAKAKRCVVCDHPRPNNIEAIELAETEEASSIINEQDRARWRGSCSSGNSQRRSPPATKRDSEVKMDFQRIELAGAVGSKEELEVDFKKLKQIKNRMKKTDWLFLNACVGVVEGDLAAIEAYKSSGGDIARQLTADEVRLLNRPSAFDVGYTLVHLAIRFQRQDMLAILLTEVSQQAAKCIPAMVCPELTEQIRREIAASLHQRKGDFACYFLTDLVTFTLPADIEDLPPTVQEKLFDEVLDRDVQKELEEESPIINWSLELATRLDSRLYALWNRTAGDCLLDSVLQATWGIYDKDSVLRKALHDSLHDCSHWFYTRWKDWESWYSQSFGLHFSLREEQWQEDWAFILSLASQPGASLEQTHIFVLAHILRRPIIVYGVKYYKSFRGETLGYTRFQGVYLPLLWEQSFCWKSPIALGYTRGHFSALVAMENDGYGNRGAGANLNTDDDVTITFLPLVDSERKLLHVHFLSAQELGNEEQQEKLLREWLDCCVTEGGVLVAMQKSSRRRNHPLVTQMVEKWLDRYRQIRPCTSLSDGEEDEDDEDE
Procedure, shortened: as §1

[9] = target: T5, YOD1 (UniProt Q5VVQ6)
T5 sequence (whole entry): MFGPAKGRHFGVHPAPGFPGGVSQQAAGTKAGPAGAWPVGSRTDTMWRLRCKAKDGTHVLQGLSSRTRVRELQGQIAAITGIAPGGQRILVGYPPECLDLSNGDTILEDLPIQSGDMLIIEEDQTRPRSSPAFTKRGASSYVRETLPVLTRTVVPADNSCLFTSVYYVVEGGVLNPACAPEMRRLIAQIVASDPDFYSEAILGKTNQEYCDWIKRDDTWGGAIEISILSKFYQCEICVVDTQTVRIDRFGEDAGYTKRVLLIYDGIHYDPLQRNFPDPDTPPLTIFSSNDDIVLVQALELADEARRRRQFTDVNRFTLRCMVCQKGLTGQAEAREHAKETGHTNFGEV
Procedure, shortened: as §1

Measured: log2 ratio of Biotin-Ahx-Ub-VS probe labelling

C[C@@H](NC(=O)CCl)c1cccc(C#N)c1
inactive: [1] -0.116 | [2] 0.0457 | [3] -0.38 | [4] 0.045 | [5] -0.157 | [6] -0.912 | [7] -0.136 | [8] -0.111 | [9] -0.0878
